Compound activity as filed in PubChem.
A selection: hits, their analogues and other compounds. The true share with any hit is near 7.6%.
KB-V1 MDR tox: KB-V1 MDR subline cytotoxicity. Potency, µM (top dose mostly 46.1 µM), usual class: cytotoxic. AID 1347076. 400,000 tested, 3.4% active. KB-V1 MDR cells viability, CellTiter-Glo, 72 h; further: potency means the concentration at half of the fitted maximal effect; on the % scale 0 is the no-effect control and ±100 the full control effect; nearly all actives have a fitted effect of over 60% in size
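Readout: CellTiter-Glo luminescence, 10 min after addition. Cells: KB-V1 MDR subline, 72 h at 37 degrees C with compound. Analysis: corrected, normalized data fitted to concentration-effect curves.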
KCNH2 3.1 inh: blocks the human KCNH2 3.1 channel isoform | 340,000 tested, 0.95% active | U2OS KCNH2 3.1, thallium flux FluxOr; stronger effect = lower value | AID 720553 | activity change, % (tested at about 1.8 µM);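 active means maximum activity change below -70%; inconclusive means maximum activity change from -70% to -50%; inactive means maximum activity change above -50%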;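 further: thallium influx rate constant from kinetic fluorescence after stimulation buffer; on the % scale 0 is the no-effect control and ±100 the full control effect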
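U2OS cells transduced with KCNH2 3.1 mutant virus (1.77 x 10^8 /mL, 4 h), plated overnight at 37 C, loaded 45 min with FluxOr dye plus Red40 quencher. Thallium flux rate constant from kinetic reads after stimulation buffer, normalised to controls.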
SW480 rerep: DNA re-replication induction in SW480 cells | Potency, µM (series often up to 46.1 µM), without a hit: top-dose re-replication activation, usual class: activators | SW480 DNA re-replication, Hoechst DNA content imaging, 48 h | AID 624297 | 340,000 tested, 1.8% active; further: potency means the concentration at half of the fitted maximal effect; % of control where 0% means no effect; nearly all actives have a fitted effect of over 55% in size
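DNA re-replication was detected as more nuclei of elevated Hoechst intensity after 48 hr exposure to compound (23 nL pinned per well of 250 cells).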
KB-3-1 tox: KB-3-1 parental cell cytotoxicity; KB-3-1 viability, CellTiter-Glo ATP luminescence, 72 h; Potency, µM (doses to about 46.1 µM), usual class: cytotoxic; 400,000 tested, 1.4% active; AID 1347075; further: potency means the concentration at half of the fitted maximal effect; on the % scale 0 is the no-effect control and ±100 the full control effect; nearly all actives have a fitted effect of over 60% in size
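Multi-concentration cytotoxicity screen in KB-3-1 cells grown in DMEM lacking phenol red with 10% FBS. After 72 h at 37 °C with compound, ATP-dependent luminescence was recorded.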
hERG WT inh: blocks the wildtype human KCNH2 potassium channel; Q12809; U2OS, BacMam KCNH2, thallium flux FluxOr; stronger effect = lower value; activity change, % at 1.84 µM; 340,000 tested, 0.37% active;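 active means maximum activity change below -70%; inconclusive means maximum activity change between -70% and -50%; inactive means maximum activity change above -50%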; further: on the % scale 0 is the no-effect control and ±100 the full control effect
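U2OS cells were transduced with wild-type KCNH2 virus (2.03 x 10^8 / mL) for 4 h at room temperature, then cultured overnight at 37 C. Thallium flux was read with FluxOr dye. Rate constants were normalized to DMSO controls.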
MCF10A rerep: DNA re-replication induction in MCF 10a cells. Potency, µM (doses to about 46.1 µM), inactives show at the highest dose activity, positive = re-replication, most hits filed as activators. 350,000 tested, 2.9% active. MCF 10A DNA re-replication, Hoechst nuclear intensity, 48 h; further: potency means the concentration at half of the fitted maximal effect; % of control where 0% means no effect; nearly all actives have a fitted effect of over 50% in size
Numbers without * were called inactive; i = inactive; ? = inconclusive; · = no result shown; [ ] = another dose, or the depositor's remark. Unless noted, the call rests on the fitted dose curve; in most records, active means well fitted curve in the direction sought with a large enough effect; inconclusive means small, poorly fitted or top-dose-only effect, or another doubt; inactive means no such curve, though single readings can be large; an effect the other way counts as inactive or inconclusive.

SMILES | KB-V1 MDR tox | KCNH2 3.1 inh | SW480 rerep | KB-3-1 tox | hERG WT inh | MCF10A rerep
COc1ccc(CN(C)C2CCCCC2)c(C)c1C | i | -1 | -2% | i | 12 | -3%
CCOC(=O)C1=CC[C@@H](c2ccccc2Cl)N(S(=O)(=O)c2ccc(C)cc2)[C@H]1C(=O)OCC | 16µM* | · | 0% | ? | · | 4%
CCCCNc1c(-c2ccc(-c3cccc(Cl)c3)cc2)nc2ccccn12 | ? | ? | -20%[9.22 µM] | ? | -46 | ?
CCN(c1ccccc1)S(=O)(=O)c1ccc2[nH]cc(C(=O)NCc3ccc(C)cc3)c(=O)c2c1 | i | · | · | i | · | ·
CC1(c2ccccc2)CC(c2ccccc2)=Nc2ccccc2N1 (stereo unspecified) | i | -6 | 3% | i | 1 | -28%
Cc1ccc2c(c1)c(C)cc[n+]2Cc1ccccc1 | i | 15 | 1% | 8.2µM* | -10 | 1%
Cc1cc(C)nc(N/N=C/c2cc(Br)ccc2O)n1 | i | 0 | ? | i | 0 | ?
COc1ccccc1NC(=O)Cc1noc(CSc2nnc(C(F)(F)F)n2C)n1 | i | -4 | -58% | i | · | -9%
CC1Cc2ccccc2N1C(=O)CSc1nnc(-c2ccccc2Cl)o1 (stereo unspecified) | i | · | · | i | · | ·
Cc1ccc(OCCN2CCCC2)cc1 | i | 4 | 15µM* | i | 5 | ?
O=C(Nc1ncnc2nc[nH]c12)c1ccccc1 | i | · | · | ? | · | ·
O=C(OCC(=O)N1CCCCCC1)c1ccc([N+](=O)[O-])cc1Cl | i | -6 | -16% | i | 15 | 0.82µM*
Cc1cc(C)c2c(=O)n(CC(=O)Nc3ccc(Cl)cc3)sc2n1 | i | -32 | ? | i | -2 | ?
CSc1ccccc1NC(=O)Cn1c(-c2cscn2)nc2ccccc21 | 16µM* | 9 | -9% | i | -11 | 21%
Cc1nccn1CC(=O)N/N=C/c1cc(Br)cs1 | i | 6 | -15% | i | 9 | -1%
Cc1ccc2c(c1)-c1c(ssc1=S)C(C)(C)N2C(=O)CSc1nncn1C | ? | 12 | -4% | ? | -1 | -3%
Cc1cccc2c1-c1sc(C(=O)Nc3nccs3)cc1CO2 | i | -5 | 7.3µM* | i | 3 | 3.7µM*
CCCCCCCN(C(=O)CCl)c1cccc(C)c1 | i | -4 | 2.1µM* | i | -9 | ?
COc1ccc(Cl)cc1Nc1nc2ccc(C)cc2n2cnnc12 | i | 14 | -10% | i | -3 | 8.2µM*
O=C1C(Cl)=C(Nc2ccc3cn[nH]c3c2)C(=O)c2ccccc21 | ? | -40 | 2.3µM* | ? | -22 | 0.58µM*
O=C1c2cccc3c([N+](=O)[O-])ccc(c23)C(=O)N1c1nccs1 | ? | -28 | 7.3µM* | ? | 4 | 7.3µM*
COc1ccc2c(CC(=O)OCc3nc4ccsc4c(=O)[nH]3)coc2c1 | i | -12 | -15% | i | -19 | 1%
C#CCN(C[C@@H]1[C@@H](OC(=O)Nc2c(C)noc2C)[C@@H](OC(=O)Nc2c(C)noc2C)Cn2c(=O)n(CCCCCC)c(=O)n21)S(=O)(=O)c1ccc(C)cc1 | i | -3 | · | ? | -5 | ·
COc1ccccc1/C=C1/C(=O)N(c2ccc([N+](=O)[O-])cc2)N=C1C | i | -80* | -2% | i | -5 | 2%
CN1CCN(CC(O)COC(c2ccc(Cl)cc2)c2ccc(Cl)cc2)CC1 (stereo unspecified) | i | -94* | 19% | i | 9 | 21µM*
SMILES | KB-V1 MDR tox | KCNH2 3.1 inh | SW480 rerep | KB-3-1 tox | hERG WT inh | MCF10A rerep
CN(C)S(=O)(=O)c1cccc(NC(=O)C2Cc3ccccc3CN2C(=O)c2ccccc2)c1 (stereo unspecified) | i | 13 | 1% | i | -4 | -3%
COc1ccc(-c2ccc(-c3noc(-c4ccccc4C)n3)c(OC)n2)cc1 | i | · | 2% | i | -2 | 15µM*
Cc1c(C(=O)Nc2cccc(C(F)(F)F)c2)sc2nc3n(c(=O)c12)CCCC3 | i | · | · | i | · | ·
COc1ccc(N(CC(=O)Nc2ccc3c(c2)OCO3)S(=O)(=O)c2ccccc2)cc1 | i | 14 | -11% | i | i | -1%
CCCn1cnc2cc(NCc3ccc(OC)cc3OC)ccc21 | i | · | · | i | · | ·
COc1ccc(N2CCN(C(=O)Cn3cnc4sc(C)c(S(=O)(=O)N5CCC(C)CC5)c4c3=O)CC2)cc1 | i | · | · | i | · | ·
COc1ccc(N2C(=O)CC2(/C=C/c2ccccc2OC)C(=O)NC2CCCC2)cc1 (stereo unspecified) | 3.7µM* | -28 | 1% | ? | 7 | -2%
Cc1cccc(Cn2c(COc3ccc(Cl)cc3)nc3ccccc32)c1 | i | · | · | i | · | ·
c1csc(-c2nn3c(C4COc5ccccc5O4)nnc3s2)c1 (stereo unspecified) | ? | -7 | 3.7µM* | i | 16 | ?
COc1cccc(CN(C)C(=O)c2[nH]c(C)c(C(C)=O)c2C)c1OC | 18µM* | -4 | -1% | 7.3µM* | 5 | 7%
C=CCN=C1CCCc2c1[nH]c1ccc(C)cc21 | 3.3µM* | 8 | 0% | 6.5µM* | -14 | -10%
S=C1NC[C@H](Cc2ccccc2)N1CCCCC1CCCCC1 | i | 0 | -1% | i | 2 | ?
O=C(c1ccc2c(c1)OCO2)C1CCCN(Cc2cccc(C(F)(F)F)c2)C1 (stereo unspecified) | i | -10 | 0% | i | 26 | ?
Cc1ccc2nc3c(cc(C(=O)NCC4CCCO4)c(=N)n3C(C)C)c(=O)n2c1 (stereo unspecified) | i | · | · | i | · | ·
CCNC(=S)NNC(=O)c1ccccn1 | 12µM* | 2 | -324% | i | 37 | 21%
CCCCN(CCCC)c1nc2ccccc2nc1NS(=O)(=O)c1ccc(NC(C)=O)cc1 | i | 8 | 21µM* | i | 6 | 12µM*
COc1ccc(S(=O)(=O)Nc2cc(C)c(O)c(S(=O)(=O)c3ccccc3)c2)cc1 | 16µM* | 10 | 1% | i | -1 | -1%
NCc1csc(Nc2ccc(C(=O)c3ccccc3)cc2)n1 | ? | · | · | 5.8µM* | · | ·
CCCNC(=O)NC(=O)CSc1ccc(C)cc1C | i | -26 | -8% | i | -6 | 20%
